Assay results from PubChem BioAssay (NCATS).
Results filed as inconclusive are left out. The source made the active and inactive calls. Calls come from the whole dose curve; as a rule, active = well fitted inhibition curve with a large enough effect; inconclusive = small, poorly fitted or top-dose-only effect; inactive = flat fitted curve, though single readings scatter.

Tests used:
Test in all cases: qHTS profiling for inhibitors of Plasmodium falciparum proliferation (AID 504749); note: nearly all actives have a fitted effect of over 60% in size
Conditions in all cases: P. falciparum in erythrocytes, SYBR Green DNA, 72 h; series mostly up to 28.7 µM
CP335 = system: CP335
Summary of the method: (§1)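 Each compound contacts P. falciparum-infected red blood cells for 72 h at 37 C; lysis buffer (Tris, EDTA, saponin, Triton X, SYBR Green I) is added and fluorescence measured next morning; values normalized to controls.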

DFO2036 = system: DFO2036
Summary of the method: as §1

DIV14 = system: DIV14
Summary of the method: as §1

DIV30 = system: DIV30
Summary of the method: as §1

Dd2 = system: Dd2
Summary of the method: as §1

ECU = system: ECU
Summary of the method: as §1

FAB9 = system: FAB9
Summary of the method: as §1

HB3 = system: HB3
Summary of the method: as §1

ICS = system: ICS
Summary of the method: as §1

JCK = system: JCK
Summary of the method: as §1

N140 = system: N140
Summary of the method: as §1

P93_24 = system: P93_24
Summary of the method: as §1

P94_40 = system: P94_40
Summary of the method: as §1

PAD = system: PAD
Summary of the method: as §1

PC15 = system: PC15
Summary of the method: as §1

PC26 = system: PC26
Summary of the method: as §1

PC49 = system: PC49
Summary of the method: as §1

SC27B = system: SC27B
Summary of the method: as §1

DIV17 = system: DIV17
Summary of the method: as §1

GB4 = system: GB4
Summary of the method: as §1

Measured: Potency

O=C(O)c1cc(=O)c2ccccc2o1
not listed: DIV17 | GB4
inactive: all other assays above

O=C(O)Cn1c(C(=O)Nc2nc(-c3ccccc3Cl)cs2)cc2ccccc21
not listed: ICS
inactive: all other assays above

FC(F)(F)C(Cl)Br (stereo not drawn)
not listed: DIV17
inactive: all other assays above

Cc1cc(NC(=O)C2=C(O)c3ccccc3S(=O)(=O)N2C)no1
not listed: DIV17
inactive: all other assays above

CC(C)CCOC(=O)c1ccc(N(C)C)cc1
not listed: N140
inactive: all other assays above

NC(=O)CC[C@@H](N)C(=O)O
not listed: P93_24
inactive: all other assays above

O=C1CC[C@@H](C(=O)O)N1
not listed: ICS | P93_24 | DIV17 | GB4
inactive: all other assays above

COc1cc(O)cc(O)c1
not listed: DIV17
inactive: all other assays above

CN(C/C=C/C#CC(C)(C)C)Cc1cccc2ccccc12
not listed: ICS | P94_40
inactive: all other assays above

CC(=O)N[C@@H](Cc1ccc(O)cc1)C(=O)O
not listed: DIV30
inactive: all other assays above

COC(=O)c1cccnc1
not listed: P93_24 | PC49
inactive: all other assays above
